Bioassay records as filed in PubChem BioAssay.
Shiga toxin inh: blocks Shiga toxin action in Vero cells | Vero cells, Shiga toxin protein synthesis inhibition reporter | inhibition, % at 38.7 µM | 290,000 compounds, 9.2% hits; in the data active = inhibition mostly above about 28%, no sharp cut-off; inactive = mostly below about 43%; also: 0% is about no effect
LmPK inhibitor: LmPK (Leishmania mexicana) enzyme inhibition; Potency, µM (highest dose often 57.5 µM), without a hit: at the top dose activity change, negative = inhibition, most hits filed as inhibitors; purified LmPK, Kinase-Glo ATP luminescence, 1 h; AID 1721; Q27686; 290,000 compounds, 0.37% hits; also: potency is read from the fitted curve at half-maximal effect; % is scaled to controls: 0 for no effect and ±100 for the full control effect
Target sequence (Q27686 whole entry, looked up): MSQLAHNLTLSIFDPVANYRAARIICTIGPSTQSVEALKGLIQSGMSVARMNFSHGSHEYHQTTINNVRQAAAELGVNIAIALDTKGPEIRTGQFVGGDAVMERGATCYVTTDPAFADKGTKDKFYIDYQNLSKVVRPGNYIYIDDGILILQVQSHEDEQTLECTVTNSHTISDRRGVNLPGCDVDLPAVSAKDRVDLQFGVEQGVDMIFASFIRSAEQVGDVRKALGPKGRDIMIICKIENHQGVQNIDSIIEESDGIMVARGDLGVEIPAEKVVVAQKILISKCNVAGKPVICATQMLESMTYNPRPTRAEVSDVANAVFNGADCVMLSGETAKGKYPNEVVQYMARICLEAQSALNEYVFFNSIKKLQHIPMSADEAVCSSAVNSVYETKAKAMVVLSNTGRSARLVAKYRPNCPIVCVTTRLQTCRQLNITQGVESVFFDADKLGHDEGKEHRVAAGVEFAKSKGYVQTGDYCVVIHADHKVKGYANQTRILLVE
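Kinase-Glo luminescence read after 1 h RT reaction of 0.1 nM LmPK with 0.5 mM PEP and 0.1 mM ADP. Activity scaled between uninhibited and enzyme-free controls.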
Pf growth 48h: P. falciparum growth inhibition at 48 hours (one generation). 310,000 compounds, 5.9% hits. AID 504832. P. falciparum luciferase growth in erythrocytes, 48 h. Potency, µM (top dose mostly 28.7 µM), for inactives: at the top dose activity change, negative = inhibition, usual class: inhibitors; also: potency is read from the fitted curve at half-maximal effect; % is scaled to controls: 0 for no effect and ±100 for the full control effect
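Here the parasites carry a stable luciferase gene and grow inside erythrocytes in Albumax-based RPMI medium with compound for one erythrocytic cycle. Activity is scored as loss of luminescent signal.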
Pf growth 96h: P. falciparum growth inhibition at 96 hour, primary screen for plastid delayed-death inhibitors; AID 504834; P. falciparum luciferase reporter growth, 96 h; Potency, µM (titrated, usually from 28.7 µM), for the others: at the top dose activity change, negative = inhibition, most hits filed as inhibitors; 320,000 compounds, 6.9% hits; also: potency is read from the fitted curve at half-maximal effect; % is scaled to controls: 0 for no effect and ±100 for the full control effect
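Luminescence readout: decreased luciferase signal marks inhibited growth of reporter-expressing P. falciparum in infected red cells (2% hematocrit, 0.05% parasitemia final), exposed to compound two generations (96 h, 37 C, 5% CO2).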
Cycloheximide cs: affects cycloheximide protein synthesis inhibition readout, counter-screen; cell reporter, cycloheximide protein synthesis inhibition counterscreen; max response, %; 300,000 compounds, 12% hits; AID 2314; in the data active = max response mostly above about 13%, no sharp cut-off; inactive = mostly below about 14%; also: read at 38.3 µM for the half of the compounds with a filed dose; 0% is about no effect
Active calls of the source: *; i = inactive; u = inconclusive; x = not tested or not shown; [ ] = another dose, or the depositor's remark. Only some compounds are listed: those with a hit (about 22% of all), similar ones and a draw of the others. Unless noted, calls follow the shape of the dose curve; as a rule, active = well fitted inhibition curve with a large enough effect; inconclusive = small, poorly fitted or top-dose-only effect, or another doubt; inactive = no such curve, though single readings can be large or run the other way.

SMILES | Shiga toxin inh | LmPK inhibitor | Pf growth 48h | Pf growth 96h | Cycloheximide cs
CN1CCN(C(=O)c2ccccc2NC(=O)c2cccc(Cl)c2)CC1 | -14 | -1% | 7% | 2% | -5
O=C(N/N=C/c1cc2c(cc1[N+](=O)[O-])OCO2)c1cccnc1 | 23 | -1% | u | -27% | 1
CN1CCN(S(=O)(=O)c2ccc(C(F)(F)F)cc2)C(c2ccccc2)C1 (stereo not given) | x | x | u | -26% | x
Cc1cc(NC(=O)COC(=O)c2cccc(OCc3ccccc3)c2)no1 | 7 | 1% | 41% | 45% | -4
Cc1ccc(C(=O)N2CCN(c3ccc(NC(=O)c4cccs4)cc3)CC2)cc1 | 23 | -6% | 10µM* | u | 15
COc1ccc(C(=O)CC2(C(=O)O)CCCCC2)cc1 | -4 | 2% | -2% | u | -3
Cc1cc(NC(=O)c2cnn3cccnc23)no1 | 141* | -2% | 121% | x | 54*
Cc1ccc(Cn2nnc3c(=O)[nH]c(C4CCN(C(=O)c5cccs5)CC4)nc32)cc1 | 7 | 0% | 13µM* | 0%[5.75 µM] | -1
Cc1ccc(N2C(=O)NC(=O)/C(=C\C=C\c3ccco3)C2=O)cc1C | 12 | 4% | 11% | 9% | 18*
COC(=O)Nc1ccc2c(c1)N(C(=O)CCN(C)C)c1ccccc1CC2 | 0 | 0% | -6% | 7.4µM* | -1
COc1ccc(NC(=O)C2CCCO2)cc1 (stereo not given) | 27 | 1% | 56% | 54% | 16*
CCCC(=O)Nc1nc2c(ncn2[C@@H]2O[C@H]3COP(=O)(O)O[C@@H]3[C@@H]2OC(=O)CCC)c(=O)[nH]1 | -6 | x | x | x | -11
CCCNC(=O)c1ccc(N2CCC3(CC2)CC(c2cccc(Br)c2)=NO3)c(NC(=O)c2cccc(OC)c2)c1 | x | x | u | 8.3µM* | x
COc1ccc(CN2CCN(c3ccc(F)cc3)CC2)c(OC)c1OC | -7 | 2% | -5% | 23% | -2
CN(C)/N=C/C=C1\CCC/C(=C/c2cccs2)C1=O | 82* | -1% | 183% | 176% | 61*
COc1ccc(S(=O)(=O)N2CCC(C(=O)NCc3ccncc3)CC2)cc1 | -4 | -1% | -5% | 2% | -3
CCN(CC)C(=S)Sc1c(-c2ccccc2)c2cc(Cl)ccc2[nH]c1=O | -25 | -2% | u | x | 0
Cc1cccc(-c2cc3nc4c(c(N5CCOCC5)n3n2)CCCC4)c1 | 73* | -8% | u | 75% | 32*
Cc1cccc(OCc2nnc(SCC(=O)N(C(C)C)C(C)C)n2Cc2ccco2)c1C | -13 | 1% | 12µM* | u | 1
CCc1[nH]nc2c1C(c1ccc(Br)s1)C(C#N)=C(N)O2 (stereo not given) | -21 | 4% | -2% | 7% | -2
O=C(CC(c1ccc(F)cc1)c1ccco1)Nc1nccs1 (stereo not given) | -4 | 2% | u | -23% | 8
O=C1c2ccccc2NC(c2ccc3c(c2)OCCO3)N1c1ccc2c(c1)OCCO2 (stereo not given) | 81* | -11% | 46% | 133% | 44*
COc1ccc(C)cc1NC(=O)CSc1nnc(COc2ccccc2)n1Cc1ccco1 | -21 | 5% | u | 10µM* | 1
CCC(Oc1ccc(C)c(C)c1)C(=O)N1CCCN(C)CC1 (stereo not given) | -17 | -3% | 5% | 5% | -8
CC(C)CC1(C(=O)NCCN2CCOCC2)C=CCN1C(=O)c1ccccc1 (stereo not given) | -9 | -2% | -9% | -26% | -1
SMILES | Shiga toxin inh | LmPK inhibitor | Pf growth 48h | Pf growth 96h | Cycloheximide cs
CN(Cc1ccccc1F)C(=O)COc1ccc(C(=O)c2ccccc2)cc1 | 6 | 1% | 25% | 37% | 7
O=C(N/N=C/c1ccccn1)c1ccc(Br)cc1 | 122* | -2% | u | u | 67*
O=[N+]([O-])c1ccc(NC(=S)NCC(c2cccnc2)N2CCOCC2)cc1 (stereo not given) | -13 | 1% | -11% | u | 7
O=S(=O)(Nc1ccc(-c2nc3ccccc3o2)cc1)c1ccccc1 | 12 | -2% | x | 0% | 3
COc1ccccc1NC(=O)c1cc2ccc(O)cc2o/c1=N\O | 60 | -8% | 6% | -92% | 23
CC1(C(=O)N/N=C/c2ccc([N+](=O)[O-])o2)CC1(Br)Br (stereo not given) | 13 | -2% | u | 10µM* | -4
O=S(O)CO | -6 | x | x | x | -5
COc1ccc(NC(=O)CN(C)S(=O)(=O)c2ccc3c(c2)n(C)c(=O)c(=O)n3C)cc1 | -6 | -11% | 11% | -30% | -7
Cc1cc(OC2CCCCC2)nc(NCc2ccccc2)n1 | -6 | 2% | u | 5.2µM* | -7
CC(=O)Nc1ccc(NC(=O)c2ccc(COc3ccc4c(C)cc(=O)oc4c3)cc2)cc1 | -7 | -2% | 25% | 21% | -1
CC(C)CSc1nc2ccccc2[nH]1 | 94* | -11% | 115% | -21% | 45*
COc1ccc(S(=O)(=O)N2CCOC23CCN(S(=O)(=O)c2ccccc2)CC3)cc1 | x | x | u | 32% | x
Cc1cc(C)c2c(N=NN3CCOCC3)[nH]nc2n1 | -1 | -3% | 7% | 4.7µM* | 2
COc1ccc(C)cc1NC(=O)C(c1ccccc1)N1CCN(CC(=O)N2CCCC2)CC1 (stereo not given) | x | x | 12µM* | 12µM* | x
CCN(C(=O)c1nn(-c2ccc(OC)cc2)c(=O)c2c1c1ccccc1n2C)c1ccc(OC)cc1 | -2 | 14% | -11% | -1% | -2
COC(=O)c1c(C(=O)OC)c(-c2ccc(OC)cc2)n2c1CS(=O)(=O)C2 | -20 | 14% | u | u | -1
Cc1ccc(SCc2ccc(C(=O)N3CCCCC3)cc2)cc1 | 59* | -2% | 47% | i | 28*
CCOC(=O)C1CCN(C2CCN(C(=O)c3oc4c(F)cccc4c3C)CC2)CC1 | -2 | 0% | 8.3µM* | u | -1
CCOc1c(Cl)cc(C(=O)Nc2cccc(C(=O)O)c2)cc1Cl | 69* | -2% | 101% | -9% | 43*
O=C(NCC1CCCN(Cc2ccc3nonc3c2)C1)c1cccc(C(F)(F)F)c1 (stereo not given) | -10 | 5% | 48% | u | -3
CCOC(=O)c1c(NC(=O)COC(=O)Cc2ccccc2[N+](=O)[O-])sc(C(=O)N(C)C)c1C | x | x | u | 0% | x
CCOc1nc2c(c(-c3cccs3)c1C#N)Cc1ccccc1-2 | 0 | 3% | 4% | 11% | -3
COc1ccc(OCc2cc(C(=O)NC(C)Cc3ccccn3)no2)c(Cl)c1 (stereo not given) | 37* | 4% | u | 48% | 35*
CC1CCCC(C)N1S(=O)(=O)c1ccc(NC(=O)CCn2cnc3ccccc3c2=O)cc1 (stereo not given) | 13 | 4% | 13µM* | x | 14
